Assay outcomes: PubChem, National Center for Advancing Translational Sciences (NCATS)
Shiga inhibitor: blocks Shiga toxin action in Vero cells; Vero cells, Shiga toxin protein synthesis inhibition reporter; 290,000 compounds, 9.2% hits; AID 2315; inhibition, % at 38.7 µM; in the data active means inhibition mostly above about 28%, no sharp cut-off; inactive means mostly below about 43%
CHX counter: counter-screen hit for Shiga toxin inhibitors, cycloheximide | cell reporter, cycloheximide protein synthesis inhibition counterscreen | max response, % | 300,000 compounds, 12% hits; in the data active means max response mostly above about 13%, no sharp cut-off; inactive means mostly below about 14%; further: read at 38.3 µM for the half of the compounds with a filed dose
TbPYK inhibitor: blocks Trypanosoma brucei pyruvate kinase | Q57TT1 | TbPYK enzyme, Kinase-Glo Plus ATP luminescence, 45 min | Potency, µM (titrated, usually from 76.8 µM), actives largely listed as inhibitors | 410,000 compounds, 0.12% hits | AID 624173; active means well fitted curve in the direction sought with a large enough effect; inconclusive means small, poorly fitted or top-dose-only effect, or another doubt; inactive means no such curve, though single readings can be large; an effect the other way counts as inactive or inconclusive; further: nearly all actives have a fitted effect of over 50% in size
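Luminescent Kinase-Glo Plus end-point after 45 min room-temperature reaction of T. brucei pyruvate kinase started with 130 uM ADP (final). Buffer TEA 50 mM pH 7.2 with KCl, MgCl2, BSA, Tween-20; titration-based qHTS with fitted concentration-effect curves.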
NS1 function inh: inhibitors of influenza NS1 protein function; 270,000 compounds, 0.4% hits; Potency, µM (titrated, usually from 46.1 µM); further: actives are rising curves; nearly all actives have a fitted effect of over 50% in size
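Compounds were scored for reversing the slow growth caused by influenza A NS1 in S. cerevisiae, measured by optical density at 600 nm. Assay medium contained 2% galactose at pH 6.0; NS1-free yeast of the same strain were the positive control.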
LmPK inh: LmPK (Leishmania mexicana) enzyme inhibition; purified LmPK, Kinase-Glo ATP luminescence, 1 h; Potency, µM (titrated, usually from 57.5 µM), most hits filed as inhibitors; 290,000 compounds, 0.37% hits; AID 1721; active means well fitted curve in the direction sought with a large enough effect; inconclusive means small, poorly fitted or top-dose-only effect, or another doubt; inactive means no such curve, though single readings can be large; an effect the other way counts as inactive or inconclusive
Target sequence (Q27686 whole entry, looked up): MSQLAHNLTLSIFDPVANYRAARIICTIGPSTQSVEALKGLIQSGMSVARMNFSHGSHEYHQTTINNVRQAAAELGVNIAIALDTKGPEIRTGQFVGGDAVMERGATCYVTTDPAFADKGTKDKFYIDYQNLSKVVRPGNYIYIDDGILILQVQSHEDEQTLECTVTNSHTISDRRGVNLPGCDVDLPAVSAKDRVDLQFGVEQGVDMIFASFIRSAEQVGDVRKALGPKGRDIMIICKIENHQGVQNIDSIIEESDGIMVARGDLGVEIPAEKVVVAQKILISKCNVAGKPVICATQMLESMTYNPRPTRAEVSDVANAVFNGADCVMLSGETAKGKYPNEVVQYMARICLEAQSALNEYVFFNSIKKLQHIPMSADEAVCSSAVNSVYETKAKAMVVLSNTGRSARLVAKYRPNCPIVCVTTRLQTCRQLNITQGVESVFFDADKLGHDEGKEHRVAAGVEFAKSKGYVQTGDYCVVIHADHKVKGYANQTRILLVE
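Purified LmPK (0.1 nM) with 0.5 mM PEP and 0.1 mM ADP in imidazole buffer pH 7.2 with MgCl2/KCl, 1 h at room temperature. ATP formed was read by luciferase luminescence and normalized to no-enzyme and uninhibited controls.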
SARS PLP yeast: blocks SARS-CoV papain-like protease in a yeast assay; S. cerevisiae expressing SARS-CoV PLpro, growth rescue; Potency, µM (doses to about 32.9 µM), actives largely listed as activators; 330,000 compounds, 0.19% hits; further: nearly all actives have a fitted effect of over 55% in size
Large screens that a line does not name were inactive; ! = a repeat was not active. Many of the other results were omitted from the sample, so hits are more common in it than they were. Unless noted, the call rests on the fitted dose curve.

Nc1ncc([N+](=O)[O-])cc1S(=O)(=O)c1ccccc1	none (no result: Shiga inhibitor, CHX counter, NS1 function inh, LmPK inh, SARS PLP yeast)
COc1ccc(-c2csc(NC(=S)NC(=O)c3ccco3)n2)cc1	none (no result: NS1 function inh)
COC(=O)c1sccc1-c1ccc(C(=O)Nc2cccc(Cl)c2)o1	Shiga inhibitor 51
O=C1Nc2ccccc2C(O)(C(=O)NCc2ccco2)N1c1ccc(Cl)cc1 (centres undefined)	CHX counter 18
CCc1c(C)nc2[nH]nc(-c3ccccc3)n2c1=O	CHX counter 15
CN(C(=O)c1cc2nc(-c3ccco3)cc(C(F)(F)F)n2n1)c1ccc(OC(F)(F)Cl)cc1	none (no result: Shiga inhibitor, CHX counter, NS1 function inh, LmPK inh, SARS PLP yeast)
C(=N\Nc1nc(-c2ccccc2)cs1)/c1cccnc1	Shiga inhibitor 61, CHX counter 46
Cc1cnc(CNC(=O)c2csc([C@@H]3C[C@H](O)[C@@H](CO)O3)n2)cn1	none (no result: Shiga inhibitor, CHX counter, NS1 function inh, LmPK inh, SARS PLP yeast)
COC(=O)c1cccc(CSC(=S)N2CCCC2)c1	CHX counter 30
O=C(c1cccc(NS(=O)(=O)c2ccccc2)c1)N1CCCCC1	none (no result: Shiga inhibitor, CHX counter, NS1 function inh, LmPK inh)
CCn1cc(Cl)c(C(=O)Nc2nccs2)n1	Shiga inhibitor 31.5, CHX counter 33.1
COc1cc2c(cc1OC)CN(c1ncccc1[N+](=O)[O-])CC2	Shiga inhibitor 55, CHX counter 25
COc1cc(NC(=O)c2cc(-c3ccc(C)cc3)on2)cc(OC)c1OC	CHX counter 11 (no result: Shiga inhibitor)
O=C(Nc1ccc(Br)cc1F)c1cc(S(=O)(=O)NC2CCCCC2)ccc1F	none (no result: Shiga inhibitor, CHX counter, NS1 function inh, LmPK inh, SARS PLP yeast)
Cc1cc(C(=O)N/N=C/c2c(C)nn(-c3ccccc3)c2C)c(C)o1	Shiga inhibitor 59, CHX counter 42
Cc1ccc(C2CC(=O)Oc3ccc(C(C)(C)C)cc32)cc1 (centres undefined)	none (no result: TbPYK inhibitor, NS1 function inh, LmPK inh, SARS PLP yeast)
COc1ccc(CNc2nc(-c3cccnc3)nn2C(C)=O)cc1	none (no result: NS1 function inh)
CN(C)c1ccc(NC(=S)Nc2ccc3c(c2)c(=O)n(C)n3-c2ccc(C(C)(C)C)cc2)cc1	none (no result: Shiga inhibitor, CHX counter, NS1 function inh, LmPK inh, SARS PLP yeast)
Cc1ccc([N+](=O)[O-])c(OCCN2CCc3ccccc3C2)c1	CHX counter 16
CCOc1ccccc1NC(=O)CSc1nc2c(oc3ccccc32)c(=O)n1C(C)C	none (no result: Shiga inhibitor, CHX counter, NS1 function inh, LmPK inh, SARS PLP yeast)
NS(=O)(=O)c1ccc(NC(=O)NC2CCCCC2)cc1	none
CC(=O)N1CCN(C2=NC(=O)C(=C3CCCCC3)S2)CC1	Shiga inhibitor 19
CC1CCC(NC(=O)c2ccc3c(c2)N(Cc2cccc(Cl)c2)C(=O)c2ccccc2S3=O)CC1 (centres undefined)	none (no result: Shiga inhibitor, CHX counter, NS1 function inh, LmPK inh, SARS PLP yeast)
CN(C)CCN(C(=O)c1ccc2c(c1)OCCO2)c1nc2cc3c(cc2s1)OCO3	CHX counter 55.1
Oc1ccc(Cl)cc1C1=NNC(c2ccc(Cl)cc2)C1 (centres undefined)	Shiga inhibitor 31, CHX counter 30
Cc1cc2c(s1)c1c(C)nn(Cc3ccccc3F)c(=O)c1n2C	SARS PLP yeast 5µM (no result: Shiga inhibitor, CHX counter, TbPYK inhibitor, NS1 function inh, LmPK inh)
O=C1C2C(C(=O)N1/N=C/c1ccco1)C1C=CC2C12CC2 (centres undefined)	none
COc1ccc(OC)c(-c2csc(NC(=O)C3COc4ccccc4O3)n2)c1 (centres undefined)	none (no result: NS1 function inh)
CCCN1C(=O)c2[nH]nc(-c3ccccc3O)c2C1c1ccc(OCc2ccccc2)c(OCC)c1 (centres undefined)	none (no result: Shiga inhibitor, CHX counter, NS1 function inh, LmPK inh, SARS PLP yeast)
Clc1ccc(-c2nn3c(-c4ccccc4)nnc3s2)cc1	none
Cc1ccc(CNC(=O)c2cc(-c3ccccc3)nn2CC2CC(c3cccc([N+](=O)[O-])c3)=NO2)cc1 (centres undefined)	none (no result: Shiga inhibitor, CHX counter, NS1 function inh, LmPK inh, SARS PLP yeast)
CCc1ccccc1NC(=O)C1CCN(C(=O)N2CC(C)Oc3ccc(Cl)cc32)CC1 (centres undefined)	none (no result: Shiga inhibitor, CHX counter, NS1 function inh, LmPK inh, SARS PLP yeast)
CN(C)c1ccc(C(=O)c2ccc(N(C)C)c(N)c2)cc1N	CHX counter 28.2
CN1CCN(CC(O)COc2ccc(Cl)cc2)CC1 (centres undefined)	none
COc1cccc(NC(=O)CN(CCc2ccccc2)S(=O)(=O)c2ccc(Cl)cc2)c1	none (no result: Shiga inhibitor, CHX counter, NS1 function inh, LmPK inh, SARS PLP yeast)
C=CCSc1ncnc2c1oc1nc3c(cc12)COC(C)(C)C3	CHX counter 15
CN(CCc1cnn(C)c1)Cc1cn[nH]c1-c1ccc(-c2ccccc2)cc1	Shiga inhibitor 42.6, CHX counter 17.3
Cc1cc2oc(=O)cc(CSc3nnc(-c4cccs4)o3)c2cc1C(C)C	CHX counter 11, NS1 function inh inconclusive
CCN(CC)c1ccc(C(=O)N/N=C/c2ccccc2OC(F)F)cc1	CHX counter 25.7, SARS PLP yeast 8.91µM (no result: NS1 function inh)
